Source: PubChem BioAssay AID1159580 (chemical genetic matrix, 2015)
“And” between values parts separate entries of the source, which are not always exact repeats. Identical values can stand only once. Among all 5,500 compounds or so, about 2,000 (36%) were called active. Inconclusive results (about 18%) are left out. Cut-off read from the data, not from the text of the source: active = normalized growth mostly below about 0.91 (no sharp cut-off); inconclusive = no clear call, values can overlap the other calls; inactive = mostly above about 0.92. The list shows a part of the results.

Assay: chemical genetic growth profiling, strain panel (AID 1159580);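 note: tested at 20 µM; growth read once vehicle control cultures reached saturation at 30 °C; 1 = growth at the plate median or of vehicle wells; lower values mean less growth of the strain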
Conditions: S. cerevisiae deletion strains, growth OD

Measured: normalized growth

CS(=O)(=O)Nc1ccc([N+](=O)[O-])cc1Oc1ccccc1
inactive: locus YAL013W, strain DEP1, stronger effect = lower value 0.986 and 1 | locus YAL021C, strain ccr4, stronger effect = lower value 0.991 | locus YAL026C, strain drs2, stronger effect = lower value 0.991 | locus YAL030W, strain snc1, stronger effect = lower value 1 | locus YAL040C, strain CLN3, stronger effect = lower value 1 | locus YBL061C, strain skt5, stronger effect = lower value 0.994 | locus YBR009C, strain hhf1, stronger effect = lower value 0.971 | locus YBR021W, strain FUR4, stronger effect = lower value 0.994 | locus YBR023C, strain chs3, stronger effect = lower value 0.984 | locus YBR171W, strain sec66, stronger effect = lower value 0.988 | locus YBR229C, strain ROT2, stronger effect = lower value 0.958 | locus YBR231C, strain swc5, stronger effect = lower value 0.993 | locus YBR279W, strain paf1, stronger effect = lower value 0.994 | locus YCL011C, strain gbp2, stronger effect = lower value 0.996 | locus YCL016C, strain dcc1, stronger effect = lower value 0.997 | locus YCL029C, strain bik1, stronger effect = lower value 0.97 | locus YCL061C, strain MRC1 (second series), stronger effect = lower value 1.01 | locus YCL061C, strain MRC1, stronger effect = lower value 1 | locus YCL069W, strain vba3, stronger effect = lower value 0.997 | locus YCR088W, strain abp1, stronger effect = lower value 0.999 | locus YDL005C, strain med2, stronger effect = lower value 0.991 | locus YDL035C, strain GPR1, stronger effect = lower value 0.976 | locus YDL040C, strain nat1, stronger effect = lower value 0.985 | locus YDL074C, strain BRE1, stronger effect = lower value 0.944 | locus YDL101C, strain DUN1, stronger effect = lower value 0.964 | locus YDL134C, strain PPH21, stronger effect = lower value 0.999 | locus YDL185W, strain tfp1, stronger effect = lower value 0.971 | locus YDL192W, strain arf1, stronger effect = lower value 0.966 | locus YDR001C, strain nth1, stronger effect = lower value 0.993 | locus YDR069C, strain doa4, stronger effect = lower value 1.02 | locus YDR101C, strain arx1, stronger effect = lower value 0.98 | locus YDR137W, strain rgp1, stronger effect = lower value 0.857 | locus YDR150W, strain NUM1, stronger effect = lower value 0.983 and 1.02 | locus YDR159W, strain sac3, stronger effect = lower value 0.977 | locus YDR162C, strain NBP2, stronger effect = lower value 0.979 | locus YDR195W, strain ref2 1.01 | locus YDR297W, strain sur2, stronger effect = lower value 0.991 | locus YDR318W, strain mcm21, stronger effect = lower value 0.991 | locus YDR334W, strain swr1, stronger effect = lower value 1 | locus YDR335W, strain msn5, stronger effect = lower value 0.993 | locus YDR363W, strain ESC2, stronger effect = lower value 0.994 | locus YDR388W, stronger effect = lower value 0.977 | locus YDR392W, strain spt3, stronger effect = lower value 0.904 | locus YDR502C, strain sam2, stronger effect = lower value 0.943 | locus YEL003W, strain gim4, stronger effect = lower value 0.999 | locus YEL037C, strain rad23, stronger effect = lower value 0.995 | locus YEL061C, strain CIN8 (second series), stronger effect = lower value 0.988 | locus YEL061C, strain CIN8, stronger effect = lower value 0.979 | locus YER002W, strain NOP16, stronger effect = lower value 0.997 | locus YER015W, strain faa2, stronger effect = lower value 0.994 | locus YER016W, strain bim1, stronger effect = lower value 0.991 | locus YER110C, stronger effect = lower value 0.986 | locus YER111C, strain swi4, stronger effect = lower value 0.978 | locus YER155C, strain BEM2 (second series), stronger effect = lower value 0.991 | locus YER155C, strain BEM2, stronger effect = lower value 1 | locus YER167W, strain BCK2, stronger effect = lower value 1 | locus YFR010W, strain ubp6, stronger effect = lower value 1 | locus YGL078C, strain dbp3, stronger effect = lower value 0.978 | locus YGL086W, strain mad1, stronger effect = lower value 0.969 | locus YGL167C, strain pmr1, stronger effect = lower value 0.988 | locus YGL173C, strain kem1, stronger effect = lower value 0.995 | locus YGL227W, strain vid30, stronger effect = lower value 0.997 | locus YGL240W, strain doc1, stronger effect = lower value 0.995 | locus YGL248W, strain PDE1, stronger effect = lower value 0.946 | locus YGL253W, strain hxk2, stronger effect = lower value 1.01 | locus YGR078C, strain PAC10, stronger effect = lower value 0.96 and 1.02 | locus YGR135W, strain pre9, stronger effect = lower value 1.02 | locus YGR229C, strain SMI1, stronger effect = lower value 0.971 | locus YGR252W, strain gcn5, stronger effect = lower value 0.92 | locus YHR013C, strain ard1, stronger effect = lower value 0.967 | locus YHR027C, strain rpn1, stronger effect = lower value 0.995 | locus YHR030C, strain SLT2, stronger effect = lower value 0.995 and 1.02 | locus YHR079C, strain IRE1 (second series), stronger effect = lower value 0.977 | locus YHR079C, strain IRE1, stronger effect = lower value 1.04 | locus YHR094C, strain hxt1, stronger effect = lower value 0.98 | locus YHR129C, strain ARP1, stronger effect = lower value 0.987 | locus YHR142W, strain chs7, stronger effect = lower value 0.991 | locus YHR200W, strain rpn10, stronger effect = lower value 0.972 | locus YIL066C, strain RNR3, stronger effect = lower value 0.964 | locus YIL073C, strain SPO22, stronger effect = lower value 0.969 | locus YIL125W, strain kgd1, stronger effect = lower value 0.98 | locus YIR030C, strain dcg1, stronger effect = lower value 0.976 | locus YJL092W, strain hpr5, stronger effect = lower value 0.997 | locus YJL095W, strain BCK1 (second series), stronger effect = lower value 0.993 | locus YJL095W, strain BCK1, stronger effect = lower value 0.956 and 1.04 | locus YJL115W, strain asf1, stronger effect = lower value 0.999 | locus YJL129C, strain trk1, stronger effect = lower value 0.979 | locus YJL134W, strain LCB3, stronger effect = lower value 0.991 | locus YJL154C, strain vps35, stronger effect = lower value 0.992 | locus YJL164C, strain tpk1, stronger effect = lower value 0.992 | locus YJL166W, strain qcr8, stronger effect = lower value 0.997 | locus YJL168C, strain set2, stronger effect = lower value 0.98 | locus YJL187C, strain SWE1 (second series), stronger effect = lower value 0.949 | locus YJL187C, strain SWE1, stronger effect = lower value 0.996 | locus YJR043C, strain POL32, stronger effect = lower value 0.911
